Results taken from PubChem BioAssay AID1835 (Johns Hopkins Ion Channel Center, 2009).
Screen size: about 2,400 compounds; about 750 (31%) were called active.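 Rule for the calls: active = median signal gain over dofetilide-blocked control wells reaching their mean plus 3 SD, so readout 1 at least 0; inactive = the rest.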 The list shows a part of the results.

What follows are compounds tested against Voltage-gated inwardly rectifying potassium channel KCNH2 (Homo sapiens) (UniProt Q12809) (assay: hERG protection against dofetilide inhibition, confirmation, cell-based, thallium flux, duplicate retest, dofetilide IC70 (AID 1835)). Conditions: hERG cell line, FluxOR thallium flux, dofetilide-blocked; at 10 µM; hits give high values.
Voltage-gated inwardly rectifying potassium channel KCNH2 (Homo sapiens), sequence (Q12809 whole entry, looked up): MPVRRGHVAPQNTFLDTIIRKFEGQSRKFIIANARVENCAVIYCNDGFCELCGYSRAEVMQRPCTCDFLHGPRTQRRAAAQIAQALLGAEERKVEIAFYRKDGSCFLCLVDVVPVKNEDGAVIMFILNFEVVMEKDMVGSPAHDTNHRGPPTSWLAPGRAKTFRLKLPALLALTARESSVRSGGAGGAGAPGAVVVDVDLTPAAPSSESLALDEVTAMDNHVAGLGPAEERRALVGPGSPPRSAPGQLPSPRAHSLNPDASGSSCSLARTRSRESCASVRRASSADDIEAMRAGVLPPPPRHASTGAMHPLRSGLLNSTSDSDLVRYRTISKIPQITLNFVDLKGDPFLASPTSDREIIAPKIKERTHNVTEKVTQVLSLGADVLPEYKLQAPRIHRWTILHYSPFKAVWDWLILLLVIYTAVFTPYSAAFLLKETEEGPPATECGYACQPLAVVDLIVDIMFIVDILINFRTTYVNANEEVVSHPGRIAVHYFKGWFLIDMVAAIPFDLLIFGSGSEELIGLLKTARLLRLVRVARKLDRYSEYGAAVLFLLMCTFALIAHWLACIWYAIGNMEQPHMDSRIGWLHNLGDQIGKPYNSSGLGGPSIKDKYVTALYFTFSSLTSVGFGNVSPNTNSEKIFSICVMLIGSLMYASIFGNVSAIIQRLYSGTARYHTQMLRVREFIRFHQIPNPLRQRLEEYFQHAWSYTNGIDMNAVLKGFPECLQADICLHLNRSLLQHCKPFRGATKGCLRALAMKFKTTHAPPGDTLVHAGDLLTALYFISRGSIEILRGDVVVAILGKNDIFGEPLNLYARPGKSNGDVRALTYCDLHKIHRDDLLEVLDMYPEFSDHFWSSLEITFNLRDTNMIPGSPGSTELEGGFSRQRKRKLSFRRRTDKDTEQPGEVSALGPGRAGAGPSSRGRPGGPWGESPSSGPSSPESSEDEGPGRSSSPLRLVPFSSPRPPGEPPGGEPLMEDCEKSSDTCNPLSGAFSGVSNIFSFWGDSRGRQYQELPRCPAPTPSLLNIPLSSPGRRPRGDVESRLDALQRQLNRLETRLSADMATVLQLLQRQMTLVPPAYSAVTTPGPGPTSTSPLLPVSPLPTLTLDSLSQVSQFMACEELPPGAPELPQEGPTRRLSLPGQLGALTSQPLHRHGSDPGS

Compound | activity increase over dofetilide control, less the hit threshold
COc1ccccc1-n1cnc2cc(NS(=O)(=O)c3ccc(Br)cc3)ccc21 | -24% (inactive)
NS(=O)(=O)c1ccc(NC(=S)NCc2cccs2)cc1 | -9% (inactive)
CSc1ccc(S(=O)(=O)N2CCC(C(=O)Nc3ccccc3C(F)(F)F)CC2)cc1 | -17% (inactive)
CCN(CC)c1ccc(NC(=S)NC(=O)c2ccco2)cc1 | 48% (active)
Cc1ccc(N=Cc2cc(Br)cc(Cl)c2O)cc1 | -10% (inactive)
Cc1ccc(C)c(OCc2cc(C(=O)N3CCNC(=O)C3)no2)c1 | -7% (inactive)
O=C(CCn1c(=S)[nH]c2cc3c(cc2c1=O)OCO3)NCc1ccc(Cl)cc1 | -8% (inactive)
O=C(CSc1nc2cc(Cl)ccc2s1)c1cc2ccccc2o1 | 2% (active)
COc1ccc(NC(=O)c2cc(S(=O)(=O)N3CCOCC3)ccc2N2CCOCC2)cc1 | -16% (inactive)
CCOC(=O)Cc1csc(NC(=S)NC(=O)C(C)(C)C)n1 | 2% (active)
C/C(=N\O)C1CC(CC(=O)O)C1(C)C (stereo unspecified) | -13% (inactive)
Cc1ccc(Cc2c[nH]c(=S)s2)cc1 | 44% (active)
COc1ccc(OC(=O)Cc2cccc3ccccc23)cc1 | -13% (inactive)
O=C1NC(=O)/C(=C/c2cc3c(cc2Br)OCO3)S1 | -17% (inactive)
C=CCNC(=S)Nc1sc2c(c1C(=O)OCC)CC(C)(CC)OC2 (stereo unspecified) | 15% (active)
O=C(NC(=S)N1CCCC(C(F)(F)F)C1)c1ccc(F)cc1 (stereo unspecified) | 19% (active)
O=C(O)CCSc1ncnc2sc(-c3ccccc3)cc12 | 9% (active)
CCOC(=O)CN1C(=O)SC(Nc2ccc(C)cc2)C1=O (stereo unspecified) | -10% (inactive)
O=C1CSC(=S)N1/N=C/c1cc(Br)ccc1O | 7% (active)
O=C(CCC1CCCC1)NNC(=O)c1cccc(Cl)c1 | -7% (inactive)
O=C(Nc1nnc(SCC(=O)N2CCCCC2)s1)C1CCCCC1 | -18% (inactive)
COc1nccnc1NS(=O)(=O)c1ccc(NC(=S)NC(=O)c2ccccc2F)cc1 | -17% (inactive)
Cc1ccc(NC(=O)CN2C(=O)S/C(=C\c3cccn3-c3cccc(C(=O)O)c3)C2=O)c(C)c1 | -4% (inactive)
CN(C)c1oc(-c2ccccc2[N+](=O)[O-])nc1C#N | -15% (inactive)

Compound | activity increase over dofetilide control, less the hit threshold
C/C(=N\Nc1nc2ccccc2s1)c1cccs1 | -8% (inactive)
COc1ccc(C(=O)CC(=O)C(=O)Nc2ccc(C)c(C)c2)cc1 | -3% (inactive)
Cc1cccc(N(C(=O)c2csnn2)C(C(=O)NCc2ccccc2)c2ccncc2)c1 (stereo unspecified) | -11% (inactive)
O=C(Nc1ccc2[nH]c(=S)sc2c1)Nc1ccccc1F | -16% (inactive)
Cc1cc(F)c(F)c(C(=O)N2CCOCC2)c1 | -17% (inactive)
COc1ccc(N(CC(=O)N2CCN(Cc3ccccc3)CC2)S(C)(=O)=O)cc1 | -16% (inactive)
O=C(N/N=C/c1ccccn1)c1sc2ccccc2c1Cl | -27% (inactive)
COc1ccc(CCNC(=O)CC(NS(=O)(=O)c2ccc(NC(C)=O)cc2)C(C)C)cc1OC (stereo unspecified) | -8% (inactive)
O=C(COc1ccc(Cl)cc1Cl)Nc1cccnc1 | -2% (inactive)
COc1cc(/C=C2/C(=O)NN(c3ccc(Cl)c(Cl)c3)C2=O)cc([N+](=O)[O-])c1O | -1% (inactive)
C=CCN(c1ccc(C(=O)NC(C)C)cc1)S(C)(=O)=O | -10% (inactive)
O=C(Nc1ncc(Br)s1)C(Cc1ccccc1)n1cccc1 (stereo unspecified) | 22% (active)
O=C(COc1nsnc1N1CCOCC1)Nc1ccc(Cl)cc1 | -21% (inactive)
O=C(NC(=S)Nc1ccccc1)c1cccs1 | 12% (active)
OCCN1CCN(c2ncnc3c2sc2nc(N4CCOCC4)c4c(c23)CCC4)CC1 | -27% (inactive)
O=C(NC(=S)NCCc1ccccc1)c1cccc(Cl)c1 | 4% (active)
COCCn1c(=S)[nH]c2sc3c(c2c1=O)CCC(C)C3 (stereo unspecified) | 44% (active)
CCOc1ccc(NC(=O)CSc2nc3nc(C)cc(C)n3n2)cc1 | -8% (inactive)
CCC(=O)Nc1cc(-c2nnc(OC)c3ccccc23)ccc1N1CCOCC1 | -1% (inactive)
Cc1c(OC(C)C(=O)NCCN2CCOCC2)ccc2c3c(c(=O)oc12)CCC3 (stereo unspecified) | 3% (active)
COc1ccc(-n2nc(C)cc2Nc2ccccc2C(=O)O)cc1 | 31% (active)
O=c1c2cc(Cl)ccc2nc(-c2ccccc2)n1O | 18% (active)
O=C(Nc1cccnc1)c1ccc(COc2cc(Cl)ccc2Cl)o1 | 0% (active)
C=CCSC1=C(C#N)C(c2ccccc2)CC(=O)N1 (stereo unspecified) | -15% (inactive)

Compound | activity increase over dofetilide control, less the hit threshold
ON/C=N/C(=S)Nc1ncc(C(F)(F)F)cc1Cl | 22% (active)
CCc1ccc(/C=C/C(=O)C2C(=O)c3ccccc3C2=O)cc1 | 49% (active)
Oc1ccc(N2CCN(C(c3cccnc3)c3nnnn3Cc3ccccc3)CC2)cc1 (stereo unspecified) | 0% (inactive)
CSc1nsc(SCC(=O)Nc2ccccc2C(=O)O)n1 | 2% (active)
Cc1ccccc1OC(=O)n1c(=S)oc2cc(Cl)ccc21 | -1% (inactive)
CCCCCCc1c(O)nc(SCC(=O)O)[nH]c1=O | -16% (inactive)
Cc1cccc(N2CCN(C(=O)CNC(=O)c3cccc([N+](=O)[O-])c3)CC2)c1C | 13% (active)
COc1cc(/C=C/C(=O)O)ccc1OS(=O)(=O)c1cc(C)ccc1C | -26% (inactive)
Cc1nc(NC(=O)c2ccco2)sc1C(=O)O | -10% (inactive)
C=CCn1c(O)c(N=NC(=S)Nc2ccccc2F)c2cc(S(=O)(=O)N3CCOCC3)ccc21 | 0% (inactive)
Cc1ccc(Nc2nc(-c3cccs3)cs2)nc1 | 1% (active)
CC1Cc2cc(S(=O)(=O)NCc3ccccc3)ccc2N1C(=O)C1CCC1 (stereo unspecified) | -22% (inactive)
CSc1nc2c(c(=O)[nH]1)C(c1ccccc1Cl)CC(=O)N2 (stereo unspecified) | 17% (active)
Cc1cc(C(=O)Nc2cccc3ccccc23)c(C)o1 | -12% (inactive)
COc1cccc(OCC(=O)NNC(=O)C(=O)Nc2ccc(OC)cc2OC)c1 | 39% (active)
O=C1NC(=S)/C(=C\c2ccc(-c3ccccc3Cl)o2)S1 | -23% (inactive)
COc1ccc(/C=C/C(=O)Nc2ccccc2C(=O)O)cc1OC | 18% (active)
COc1cccc(C(=O)NC(=S)Nn2cnnc2)c1OC | -14% (inactive)
Cc1nc(-c2cc(C#N)c(Sc3ccc(Cl)cc3Cl)nc2C)cs1 | -4% (inactive)
O=C1C(=O)N(CCN2CCOCC2)C(c2cccnc2)/C1=C(/O)c1ccc(Cl)cc1 (stereo unspecified) | -8% (inactive)
CCN1C(=O)/C(=C/c2ccc(C)s2)NC1=S | 14% (active)
O=C(CN1C(=O)S/C(=C\c2cc(Cl)c(O)c(Cl)c2)C1=O)Nc1ccccc1 | -21% (inactive)
CC(=O)c1n[nH]nc1NC(=O)c1ccccc1 | -1% (inactive)
